FMDV inh: High Throughput Screening for Foot and Mouth Disease Virus Antivirals | FMDV antiviral cell-based qHTS | Potency, µM (titrated, usually from 57.9 µM), for inactives: top-dose activity change, negative = inhibition, usual class: inhibitors | actives 1.2% (n = 410,000) | AID 1159524, 2015; calls by dose curve; tested in HEK293T cells; note: read-out not given here; potency is the fitted concentration of half-maximal effect; nearly all actives have a fitted effect of over 45% in size
Vaccinia mCherry: qHTS for Stage-Specific Inhibitors of Vaccinia Orthopoxvirus: mCherry Reporter Primary qHTS | Vaccinia virus mCherry reporter infection, fluorescence | Potency, µM (top dose mostly 36.5 µM), inactives show at the highest dose activity change, negative = inhibition, hits mostly inhibitors | actives 0.63% (n = 310,000); calls by dose curve; tested in A549 cells; note: potency is the fitted concentration of half-maximal effect; nearly all actives have a fitted effect of over 35% in size
HCMV antiviral: qHTS Assay for inhibitors of the human cytomegalovirus (HCMV). HFF cells, HCMV-luciferase reporter, 72 h; hits give low values. activity change, negative = inhibition, % at 57.5 µM. actives 4.5% (n = 410,000); in the data active = activity change below about -60%; inconclusive = no clear call, values can overlap the other calls; inactive = above about -39%
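Two compound doses tested in HFFs infected with HCMV-luciferase, MOI 1 PFU/cell, 72 h at 37C. Lysate luminescence read with OneGlo; data normalized against buffer-only and 10uM Salinomycin inhibitor controls.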
HCV inhibitor: qHTS Assay for Inhibitors of Hepatitis C Virus (HCV). AID 651820, 2012. Huh7.5.1 HCVcc-Cre infection, luciferase reporter, 44 h. Potency, µM (highest dose often 41.8 µM), for the others: at the highest dose activity change, negative = inhibition, usual class: inhibitors. actives 3.4% (n = 340,000); active = well fitted inhibition curve with a large enough effect; inconclusive = small, poorly fitted or top-dose-only effect, or another doubt; inactive = no such curve, though single readings can be large or run the other way; note: potency is the fitted concentration of half-maximal effect
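HCVcc-Cre virus at an moi near 0.5 was added right after compound to cells cultured 4 h from seeding (1,000 cells/well). Luciferase activity was determined 44 h later, 15 min after substrate addition at RT.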
VACV Venus inh: qHTS for Stage-Specific Inhibitors of Vaccinia Orthopoxvirus: Venus Reporter Primary qHTS; Potency, µM (doses to about 36.5 µM), for the others: at the highest dose activity change, negative = inhibition, hits mostly inhibitors; Vaccinia virus Venus reporter expression, fluorescence; actives 0.46% (n = 330,000); calls by dose curve; tested in A549 cells; note: potency is the fitted concentration of half-maximal effect; nearly all actives have a fitted effect of over 30% in size
An asterisk follows results filed as active; i = inactive; ? = inconclusive; . = not tested or not shown; ! = not confirmed by another sample; [ ] = another dose, or the depositor's remark. A selection: hits, their analogues and other compounds. The true share with any hit is near 7.3%. % is set by controls: 0 for no effect and ±100 for the full control effect.

SMILES	FMDV inh	Vaccinia mCherry	HCMV antiviral	HCV inhibitor	VACV Venus inh
Cc1ccc(S(=O)(=O)N2C(=O)CCC2C(=O)N2CCCCC2)cc1 (configuration not stated)	0.9%	.	82.0	23.2%	.
OC(CN1CCCCC1)c1ccccc1 (configuration not stated)	.	-10.6%	.	.	-3.3%
COc1ccc(CC(=O)NCC(c2cccs2)S(=O)(=O)c2ccc(F)cc2)cc1 (configuration not stated)	-18.7%	-10.9%	-2.1	.	-8.5%
CCOc1ccc(C2=C(C(C)=O)Sc3nnc(C)n3N2C(C)=O)cc1	-0.4%	?	-10.6	.	?
CCCCCCCCCCCCCCCC[N+](C)(C)C	?	?	-94.3*	?	?
OCCN1CCN(c2cc(-c3ccccc3)c3ccccc3n2)CC1	?	-15.5%	-63.4*	?	-24.2%
CCOC(=O)c1sc2nc[nH]c(=O)c2c1C	18.2%	-26.1%	-13.4	-7.7%	-16.9%
Cc1c(N=C2C=C(Br)C(=O)C(Br)=C2)c(=O)n(-c2ccccc2)n1C	1.8%	-13.4%	-30.7	-8.0%	-2.9%
Nc1nc(COC(=O)c2ccc3c(c2)OCCO3)nc(Nc2ccccc2)n1	?	-21.7%	173.6	11.2µM*	-19.7%
CCOc1ccc(Nc2nc(N)nc(CN3CCN(c4ccccc4F)CC3)n2)cc1	?	-27.7%	?	-20.0%	?
COc1ccc(-c2cc(C(C)=O)c(C)n2CCC(=O)Nc2ccc(C(F)(F)F)cc2)cc1	?	-22.9%	0.0	.	-21.1%
Cc1ccccc1-c1cccc([C@@H]2C[C@H]3[C@H](CON3C)CN2S(=O)(=O)c2ccccc2C)c1	?	-23.0%	-25.3	?	-7.3%
NC(=O)c1ccccc1NC(=O)/C=C/c1c(Cl)cccc1Cl	41.3%	.	110.6	?	.
O=C(O)C1CCN(c2nc(-c3ccccc3)c3cc(Br)ccc3n2)CC1	-20.6%	-16.2%	-28.6	0.0%	-4.6%
COc1ccc(CNC(=O)C(c2ccncc2)N(C(=O)Cc2cccs2)c2ccccc2)cc1 (configuration not stated)	-3.9%	i	1.4	-1.6%	10.6%
CCOc1ccc(OCC)c(NS(=O)(=O)c2cc(-c3onc(C)c3C)ccc2OC)c1	22.1%	-3.5%	-3.8	.	-8.4%
CCCCCC[N+](C)(C)CCSSCC[N+](C)(C)CCCCCC	3.3%	.	5.1	3.7%	.
COc1ccccc1N(CC(=O)Nc1cc(C)on1)S(=O)(=O)c1cccc(C(F)(F)F)c1	-3.1%	.	-64.0*	-5.2%	.
COc1cccc(CNC(=O)Cn2cccc2C(=O)c2ccccc2)c1	14.1%	-17.3%	-95.8*	.	-7.9%
CC(=O)Nc1ccc(S(=O)(=O)NCC(=O)OCC(=O)c2cc(C)n(-c3ccc4c(c3)OCO4)c2C)cc1	-1.3%	-8.6%	11.7	6.6%	-3.9%
COC(=O)C1OC(OC2CC[C@]3(C)C(CC[C@@]4(C)[C@@H]3CC=C3[C@@H]5CC(C)(C)CC[C@]5(C(=O)OC5OC(CO)C(O)C(O)C5O)CC[C@]34C)C2(C)C)C(O)C(O)C1O[C@H]1OCC(O)C(O)C1O (some centres not stated)	-25.6%	-9.1%	.	10µM*	-24.0%
Cc1ccc(Nc2nc(N)nc(CC#N)n2)cc1	.	-15.8%	70.3	-0.6%	-10.4%
CC1(C)CC[C@]2(C(=O)O[C@@H]3OC(CO)[C@@H](O)[C@H](O)[C@H]3O)CC[C@]3(C)C(=CCC4[C@@]5(C)CC[C@H](O[C@@H]6OC(C(=O)O)[C@@H](O)[C@H](O)[C@H]6O)C(C)(C)C5CC[C@]43C)[C@@H]2C1 (some centres not stated)	-27.1%	-1.9%	-10.8	3.6%	?
CCn1nc(C)cc1C(=O)Sc1cccc(Br)c1	?	-1.6%[7.34 µM]	-106.5*	4.6%	-8.9%[7.34 µM]
C/C=C/c1ccc(OCC(=O)Nc2cc(S(=O)(=O)N3CCOCC3)ccc2N2CCCC2)c(OC)c1	0.9%	-19.5%	?	10µM*	-27.9%
SMILES	FMDV inh	Vaccinia mCherry	HCMV antiviral	HCV inhibitor	VACV Venus inh
COc1ccccc1CNC(=O)Cn1c(=O)oc2cc(S(=O)(=O)N3CCCC3)ccc21	-22.4%	-20.4%	-60.6*!	-2.7%	-15.6%
OC(Cn1ccnc1)c1ccc(Cl)cc1Cl (configuration not stated)	-7.5%	-14.1%[1.46 µM]	-2.1	8.5%	-15.6%
CCOC(=O)C(=O)C1(C(=O)OCC)Oc2cc(OC)cc(OC)c2C(=O)C1c1ccccc1 (configuration not stated)	39.7%	40.1%	.	.	42.7%
CCn1c(=O)c(C(=O)Nc2ncccc2O)c(O)c2ccccc21	-23.8%	?	54.2	-5.7%	-19.2%
COc1ccc(C)cc1NC(=O)Cn1c(=O)ccc2cc(S(=O)(=O)N3CCC(C)CC3)ccc21	-28.2%	-20.0%	-114.1*	.	-17.3%
CN(c1ccccc1)S(=O)(=O)c1cccc(C(=O)Nc2ccc(N3CCOCC3)cc2)c1	?	i	-34.0	10µM*	-27.5%
C=CCn1c(SCC(=O)Nc2cccnc2Cl)nnc1-c1ccccc1F	?	-23.1%	-65.4*	-5.6%	-7.0%
Cc1ccc(OCc2cc(C(=O)N(C)Cc3cnn(-c4ccccc4C)c3)no2)cn1	0.0%	-19.0%	-26.4	11.2µM*	-20.6%
Cc1ccc(C)c(N2CCN(C(=O)CCCN3C(=S)NC(C)(C)CC3C)CC2)c1 (configuration not stated)	22.4µM*	-8.9%	-63.8*	10µM*	-27.0%
Cc1nnc2n(c1=O)C(CS(=O)(=O)c1ccccc1)CS2 (configuration not stated)	-24.2%	.	49.3	-17.4%	.
COc1cccc(-c2nnc(NC(=O)CCS(=O)(=O)c3ccc(C)cc3)o2)c1	-14.5%	10µM*	29.4	0.5%	?
COc1cc(NC(=S)NC2CC2)c(OC)cc1Cl	-1.1%	i	-81.3*	-22.8%	-1.4%
O=C(NCCc1ccc(Cl)cc1)C1CCC(=O)N(C2CCCCCC2)C1 (configuration not stated)	-5.7%	i	-61.2*	0.9%	-11.6%
NCCc1ccc(OCc2ccccc2)c(OCc2ccccc2)c1	-23.3%	17.8µM*	-93.5*	7.94µM*	?
COc1ccccc1N(CC(=O)Nc1ccccc1C(F)(F)F)S(=O)(=O)c1ccc(C)cc1	-13.0%	-17.7%	-13.2	.	-14.5%
O=C(NCCc1ccc(Cl)cc1)C(=O)NCC(c1ccco1)S(=O)(=O)c1ccc(Cl)cc1 (configuration not stated)	-38.1%	?	-80.8*	.	?
Nc1nc(CSc2n[nH]c(-c3ccccc3)n2)nc(Nc2ccccc2)n1	?	?	-30.0	3.16µM*	-27.8%
